# Measured values published in PubChem BioAssay (Tox21).
# Where “and” joins values, the source holds several entries; their conditions need not be identical. Identical values can stand only once. Some compounds were tested as several samples or in several runs, with calls that do not always agree. Calls of active or inactive are those of the source. A call without a number means that no potency is given here. Unless noted, calls come from the whole dose curve; as a rule, active = well fitted curve in the direction sought with a large enough effect in the repeat runs; inconclusive = weak or mixed curves; inactive = no such curve, though single readings can be large; an effect the other way counts as inactive or inconclusive. Non-standard residues stand in square brackets, D forms with d. Residues, ends and D or L forms follow the SMILES beside them. Orn = NCCC[C@H](N)C(=O)O
# Columns and labels:
# [1] = qHTS assay for small molecule agonists of the p53 signaling pathway (AID 651631; calls by dose curve; note: nearly all actives have a fitted effect of over 15% in size; note: potency is the fitted concentration of half-maximal effect)
# Procedure, shortened: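 We treat p53RE-bla HCT-116 cells with compounds for 16 h at 37 °C, add LiveBLAzer B/G FRET substrate for 2 h at room temperature, and measure fluorescence intensity.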
# [2] = qHTS assay for small molecules that induce genotoxicity in human embryonic kidney cells expressing luciferase-tagged ATAD5 (AID 651632); note: nearly all actives have a fitted effect of over 15% in size
# Procedure, shortened: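 Luminescence read-out: after 16 hr compound exposure at 37C, ATAD5-luciferase HEK293T cells received Amplite, 30 min RT, then CCD imaging. A rise in signal marks genotoxic stress.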
# [3] = qHTS assay for small molecule agonists of the p53 signaling pathway - cell viability (AID 651633; calls by dose curve; note: nearly all actives have a fitted effect of over 30% in size; note: potency is the fitted concentration of half-maximal effect)
# Procedure, shortened: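 p53RE-bla cells were treated with compound for 16 hours at 37 C. Cytotoxicity was then measured as CellTiter-Glo luminescence after 30 min at room temperature.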
# [4] = qHTS assay for small molecules that induce genotoxicity in human embryonic kidney cells expressing luciferase-tagged ATAD5 - cell viability (AID 651634; calls by dose curve; note: nearly all actives have a fitted effect of over 25% in size; note: potency is the fitted concentration of half-maximal effect)
# Procedure, shortened: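 HEK293T ATAD5-luc cells, 2,000/well; compound 15.5 hr, 37C/5% CO2; CellTiter-Fluor 30 min, 37C; fluorescence read.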
# [5] = qHTS assay for small molecule disruptors of the mitochondrial membrane potential - cell viability (AID 720634; calls by dose curve; note: nearly all actives have a fitted effect of over 20% in size; note: potency is the fitted concentration of half-maximal effect)
# Procedure, shortened: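 Luminescence from CellTiter-Glo (ATP content) gave viability in HepG2 cells, read in the same wells as the MMP dye assay after 1 hr compound exposure at 37 C.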
# [6] = qHTS assay for small molecule disruptors of the mitochondrial membrane potential (AID 720635); note: potency is the fitted concentration of half-maximal effect
# Procedure, shortened: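 HepG2 cells exposed to compound 1 hr at 37C, then Mito-MPS dye 30 min. Ratio read of aggregate (540/590 nm) versus monomer (490/535 nm) fluorescence.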
# [7] = qHTS assay to test for compound auto fluorescence at 590 nm (red) in HepG2 cells (AID 720674)
# Procedure, shortened: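 Seeding: 2,000 HepG2 cells/well, MEM/10% FBS, overnight 37 C. Dosing: compound vs DMSO. Incubation: 1 hr, 37 C, 5% CO2. Read: fluorescence 540 ex/590 em, Rose Bengal sodium as red reference.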
# [8] = qHTS assay to test for compound auto fluorescence at 535 nm (green) in HepG2 cells (AID 720675)
# [9] = qHTS assay to test for compound auto fluorescence at 460 nm (blue) in HEK293 cells (AID 720678)
# Procedure, shortened: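 After cell attachment (4-5 hr, 37C), compounds were pinned onto HEK293 monolayers in 10% dialyzed FBS medium. The blue channel (405/460 nm) was read following overnight culture. Equivalency was calculated against triamterene.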
# [10] = qHTS assay to test for compound auto fluorescence at 590 nm (red) in HEK293 cells (AID 720679)
# Procedure, shortened: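 Plates of HEK293 cells (10% dialyzed FBS) are treated with 23 nL compound or DMSO vehicle after a 4-5 hr attachment period, incubated overnight at 37C, and read for red fluorescence at 540/590nm.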
# [11] = qHTS assay to test for compound auto fluorescence at 535 nm (green) in HEK293 cells (AID 720680)
# [12] = qHTS assay to test for compound auto fluorescence at 460 nm (blue) in HEK293 cell free culture (AID 720681)
# Procedure, shortened: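 Compounds were added to cell-free DMEM with 10% FBS and fluorescence read directly. The blue channel used 405 nm excitation and 460 nm emission, with triamterene as the reference fluorophore.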
# [13] = qHTS assay to test for compound auto fluorescence at 535 nm (green) in HEK293 cell free culture (AID 720682)
# Procedure, shortened: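 Green-channel intensity (Ex/Em 485/535 nm) was recorded from compound-treated wells containing only DMEM with 10% FBS. Fluorescein provided the equivalency standard.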
# [14] = qHTS assay to test for compound auto fluorescence at 590 nm (red) in HEK293 cell free culture (AID 720683)
# Procedure, shortened: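 Cell-free wells of DMEM with 10% FBS received compound, and intrinsic fluorescence was read at excitation/emission 540/590 nm. Values expressed as equivalence to Rose Bengal sodium.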
# [15] = qHTS assay to test for compound auto fluorescence at 590 nm (red) in HepG2 cell free culture (AID 720684)
# Procedure, shortened: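 Rose Bengal sodium served as the reference for red signal. Test compounds were dispensed into serum-containing MEM (10% FBS) without cells, and plates were read at 540/590 nm.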
# [16] = qHTS assay to test for compound auto fluorescence at 535 nm (green) in HepG2 cell free culture (AID 720686)
# [17] = qHTS assay to test for compound auto fluorescence at 460 nm (blue) in HepG2 cells (AID 720687); note: potency is the fitted concentration of half-maximal effect
# Procedure, shortened: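 HepG2 cells in MEM with 10% FBS, attached overnight at 37 C, were exposed to compound or DMSO for 1 hr at 37 C, 5% CO2. Blue fluorescence was read at 405/460 nm, with triamterene as reference fluorophore.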
# [18] = molecular target: Glucocorticoid receptor (Homo sapiens) (UniProt P04150); test: qHTS assay to identify small molecule agonists of the glucocorticoid receptor (GR) signaling pathway (AID 720691; active = well fitted activation curve with a large enough effect in the signal ratio in the repeat runs, not every such curve was filed as active; inconclusive = weak or mixed curves, or effect the other way; inactive = no such curve, though single readings can be large or run the other way; the % refers to the signal ratio; note: potency is the fitted concentration of half-maximal effect); details: GR-bla HeLa, beta-lactamase reporter ratio, 18 h; activation: at 62.4 µM (top of the series)
# Sequence of Glucocorticoid receptor (Homo sapiens) (P04150 whole entry, looked up): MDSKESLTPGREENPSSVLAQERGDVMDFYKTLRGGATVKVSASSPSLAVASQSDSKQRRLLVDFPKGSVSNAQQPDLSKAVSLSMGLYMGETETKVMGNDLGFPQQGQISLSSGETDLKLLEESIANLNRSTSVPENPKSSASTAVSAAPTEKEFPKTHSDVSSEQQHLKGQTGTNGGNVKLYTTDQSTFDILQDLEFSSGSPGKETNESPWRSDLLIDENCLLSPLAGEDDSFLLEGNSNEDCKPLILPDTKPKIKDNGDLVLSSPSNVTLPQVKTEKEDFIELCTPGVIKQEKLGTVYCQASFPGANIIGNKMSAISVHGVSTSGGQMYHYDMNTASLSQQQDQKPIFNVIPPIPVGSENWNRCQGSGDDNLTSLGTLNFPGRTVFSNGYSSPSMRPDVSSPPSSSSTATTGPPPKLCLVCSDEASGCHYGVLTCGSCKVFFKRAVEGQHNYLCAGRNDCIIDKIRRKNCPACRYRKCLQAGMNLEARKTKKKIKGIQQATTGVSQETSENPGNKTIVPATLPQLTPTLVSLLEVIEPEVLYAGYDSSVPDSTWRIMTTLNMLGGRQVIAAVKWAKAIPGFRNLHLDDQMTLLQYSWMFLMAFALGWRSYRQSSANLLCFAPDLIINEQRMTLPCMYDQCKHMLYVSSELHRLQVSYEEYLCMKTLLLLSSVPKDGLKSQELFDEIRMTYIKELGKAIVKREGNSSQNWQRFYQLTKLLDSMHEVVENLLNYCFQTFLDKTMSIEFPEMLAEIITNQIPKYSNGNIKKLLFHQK
# Procedure, shortened: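 HeLa GR-bla reporter line; cells pre-incubated 4 h, compound in DMSO 18 h at 37 C; LiveBLAzer B/G FRET substrate 2 h RT; fluorescence intensity read-out.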
# [19] = molecular target: Glucocorticoid receptor (Homo sapiens) (UniProt P04150); test: qHTS assay to identify small molecule antagonists of the glucocorticoid receptor (GR) signaling pathway (AID 720692; active = well fitted inhibition curve with a large enough effect in the signal ratio in the repeat runs, not every such curve was filed as active; inconclusive = weak or mixed curves, or effect the other way; inactive = no such curve, though single readings can be large or run the other way; the % refers to the signal ratio; note: potency is the fitted concentration of half-maximal effect)
# Procedure, shortened: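 Read-out: beta-lactamase FRET substrate fluorescence, 2 h at room temperature, in HeLa cells stably carrying a GRE-driven bla reporter. Compounds were co-incubated with 5 nM dexamethasone agonist (final) for 18 h at 37 C.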
# [20] = qHTS assay to test for compound auto fluorescence at 460 nm (blue) in HepG2 cell free culture (AID 720685)
# Procedure, shortened: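 Cell-free plates of MEM plus 10% FBS received 23 nL compound or DMSO vehicle; blue-channel (405/460 nm) intensity scored against triamterene as reference fluorophore.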
# Tags give direction and shape of the fitted curve or compound fluorescence and quenching.
SMILES,Potency [1],Potency [2],Potency [3],Potency [4],Potency [5],Potency [6],outcome [7],Potency [8],Potency [9],outcome [10],outcome [11],Potency [12],outcome [13],outcome [14],outcome [15],Potency [16],Potency [17],Potency [18],Potency [19],Potency [20]
COc1cc(/C=C/C(=O)CC(=O)/C=C/c2ccc(O)c(OC)c2)ccc1O,13.3 µM (active) and 13.8 µM (active),inactive,18.8 µM (active) and 54.8 µM (active),inactive,11.9 µM (active) and 21.8 µM (active),750 nM (active) and 1.68 µM (active) and 548 nM (active),inactive,inactive,inactive,inactive,inactive,inactive,inactive,inactive,inactive,inactive,39800 nM [fluorescent] (active),inactive,23.9 µM (active) and inactive,–
NCC(O)CC(=O)O (stereo unspecified),inactive,inactive,inactive,inactive,inactive,inactive,inactive,inactive,inactive,inactive,–,inactive,inactive,inactive,inactive,inactive,inactive,inactive,inactive,inactive
NC(N)=NCC1COC2(CCCCC2)O1 (stereo unspecified),inactive,inactive,inactive,inactive,inactive,inactive,inactive,inactive,inactive,inactive,–,inactive,inactive,inactive,inactive,inactive,inactive,inactive,inactive,inactive
O=C1CC[C@@H](C(=O)N[C@H]2C[C@@H]2c2ccccc2)N1,inactive,inactive,inactive,inactive,inactive,inactive,inactive,inactive,inactive,inactive,inactive,inactive,inactive,inactive,inactive,inactive,–,inactive,–,–
c1ccc(-n2cnnn2)cc1,inactive,inactive,inactive,inactive,inactive,inactive,inactive,inactive,inactive,inactive,inactive,inactive,inactive,inactive,inactive,inactive,inactive,inactive,inactive,–
CC(C)C[C@@H]1NC(=O)[C@H](CCCN)NC(=O)[C@H](C(C)C)NC(=O)[C@@H]2CCCN2C(=O)[C@@H](Cc2ccccc2)NC(=O)[C@H](CC(C)C)NC(=O)[C@H](CCCN)NC(=O)[C@H](C(C)C)NC(=O)[C@@H]2CCCN2C(=O)[C@@H](Cc2ccccc2)NC1=O (cyclo(V[Orn]L[dF]PV[Orn]L[dF]P)),1.88 µM (active),inactive,2.66 µM (active),2980 nM (active),13.3 µM (active),237 nM (active),inactive,inactive,–,inactive,inactive,inactive,inactive,inactive,inactive,inactive,inactive,23900 nM [inconclusive] (active),–,inactive
CCN(CC)CCNC(=O)c1ccc(NS(C)(=O)=O)cc1,inactive,inactive,inactive,inactive,inactive,inactive,inactive,inactive,inactive,inactive,inactive,inactive,inactive,–,inactive,inactive,–,inactive,inactive,inactive
C=N[C@@H](C(=O)N[C@@H]1C(=O)N2[C@@H]1SC(C)(C)[C@@H]2C(=O)O)c1ccccc1,inactive,inactive,inactive,inactive,inactive,inactive,inactive,inactive,inactive,inactive,–,inactive,inactive,inactive,inactive,inactive,inactive,–,–,inactive
CCCCCCCCCCCCCC(=O)OCC(COP(=O)([O-])OCC[N+](C)(C)C)OC(=O)CCCCCCCCCCCCC (stereo unspecified),inactive,inactive,inactive,inactive,inactive,inactive,inactive,inactive,inactive,inactive,inactive,inactive,inactive,inactive,inactive,inactive,inactive,inactive,inactive,–
CC(C)c1ncc([N+](=O)[O-])n1C,inactive,inactive,inactive,inactive,inactive,inactive,inactive,inactive,inactive,inactive,inactive,inactive,inactive,inactive,inactive,inactive,inactive,inactive,inactive,–
CC(C)CCC[C@@H](C)[C@H]1CC[C@H]2[C@@H]3CC=C4C[C@@H](O)CC[C@]4(C)[C@H]3CC[C@]12C,inactive,inactive,inactive,inactive,inactive,inactive,inactive,inactive,inactive,inactive,inactive,inactive,inactive,–,inactive,inactive,inactive,inactive,inactive,inactive
CC1CCCC(C)N1NC(=O)c1ccc(Cl)c(S(N)(=O)=O)c1 (stereo unspecified),inactive,inactive,inactive,inactive,inactive,inactive,inactive,inactive,inactive,inactive,inactive,inactive,inactive,–,inactive,inactive,–,inactive,inactive,inactive
CO/N=C(\C(=O)N[C@@H]1C(=O)N2C(C(=O)[O-])=C(C[n+]3cccc4c3CCC4)CS[C@H]12)c1csc(N)n1,inactive,inactive,inactive,inactive,inactive,inactive,inactive,inactive,–,inactive,inactive,inactive,inactive,inactive,inactive,inactive,inactive,–,–,inactive
O=C(O)Cc1nn(Cc2ccc(Br)cc2F)c(=O)c2ccccc12,inactive,inactive,inactive,inactive,inactive,inactive,inactive,inactive,inactive,inactive,inactive,inactive,inactive,–,inactive,inactive,inactive,–,–,inactive
CCCCCCCCCCCCCCCCCCOCC(COP(=O)([O-])OCC[N+](C)(C)C)OC (stereo unspecified),inactive,inactive,inactive,inactive,inactive,inactive,inactive,inactive,–,inactive,inactive,inactive,inactive,inactive,inactive,inactive,inactive,inactive,–,inactive
O=P(O)(O)CP(=O)(O)O,inactive,inactive,inactive,inactive,inactive,inactive,inactive,–,inactive,inactive,inactive,inactive,inactive,inactive,inactive,inactive,inactive,inactive,–,inactive
CCCCCCCCCCCCCCCC(=O)OC[C@H](COP(=O)([O-])OCC[N+](C)(C)C)OC(=O)CCCCCCCCCCCCCCC,inactive,inactive,inactive,inactive,inactive,inactive,inactive,inactive,–,inactive,inactive,inactive,inactive,inactive,inactive,inactive,inactive,inactive,inactive,inactive
Cc1cnc(C(=O)O)c[n+]1[O-],inactive,inactive,inactive,inactive,inactive,inactive,inactive,–,inactive,inactive,inactive,inactive,inactive,–,inactive,inactive,inactive,–,–,inactive
CC(C)(Oc1ccc(C2CCCc3ccccc32)cc1)C(=O)O (stereo unspecified),inactive,inactive,inactive,inactive,inactive,inactive,inactive,–,inactive,inactive,inactive,inactive,inactive,inactive,inactive,inactive,inactive,inactive,inactive,–
c1ccc2c(c1)OCC(CN1CCCCC1)O2 (stereo unspecified),inactive,inactive,inactive,inactive,inactive,–,inactive,inactive,inactive,inactive,inactive,inactive,inactive,inactive,inactive,inactive,inactive,–,–,inactive
CC(C)C[C@H](NC(=O)[C@@H](COC(C)(C)C)NC(=O)[C@H](Cc1ccc(O)cc1)NC(=O)[C@H](CO)NC(=O)[C@H](Cc1c[nH]c2ccccc12)NC(=O)[C@H](Cc1cnc[nH]1)NC(=O)[C@@H]1CCC(=O)N1)C(=O)N[C@@H](CCCN=C(N)N)C(=O)N1CCC[C@H]1C(=O)NNC(N)=O,inactive,inactive,inactive,inactive,inactive,inactive,inactive,–,inactive,inactive,inactive,inactive,inactive,inactive,inactive,inactive,inactive,inactive,inactive,inactive
CO[C@H]1C[C@H](O[C@H]2[C@H](C)[C@@H](O[C@@H]3O[C@H](C)C[C@H](N(C)C)[C@H]3O)[C@@H](C)C[C@]3(CO3)C(=O)[C@H](C)[C@@H](O)[C@@H](C)[C@@H](C)OC(=O)[C@@H]2C)O[C@@H](C)[C@@H]1O,inactive,inactive,inactive,inactive,inactive,inactive,inactive,–,inactive,inactive,inactive,inactive,inactive,inactive,inactive,inactive,inactive,inactive,inactive,–
CC12CCC(C1)C(C)(C)C2=O (stereo unspecified),inactive,inactive,inactive,inactive,inactive,inactive,inactive,inactive,–,inactive,–,inactive,inactive,inactive,inactive,inactive,inactive,–,–,inactive
C[S+](CC[C@H](N)C(=O)O)C[C@H]1O[C@@H](n2cnc3c(N)ncnc32)[C@H](O)[C@@H]1O (stereo partly specified),inactive,inactive,inactive,inactive,inactive,–,inactive,inactive,inactive,inactive,inactive,inactive,inactive,inactive,inactive,inactive,inactive,–,–,inactive
